# Measurements published in PubChem BioAssay (NCI).
# Compounds without any hit were thinned out: in the full panel of roughly 79,000, 15% have a hit. Values without a mark were called inactive. Calls of active or inactive are those of the source. Cut-off read from the data, not from the text of the source: active = growth inhibition above about 70%; inactive = the rest.
# Tests used:
# [1] = NCI Yeast Anticancer Drug Screen. Data for the rad50 strain (AID 155);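 note: 0% = growth of vehicle-only cultures of the same strain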; settings: S. cerevisiae rad50 strain growth inhibition, hits give high values
# In short: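 DNA repair mutant yeast, compound exposure, growth read-out; inhibition is taken relative to vehicle.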
# [2] = NCI Yeast Anticancer Drug Screen. Data for the mec2-1 strain (AID 157); settings: S. cerevisiae mec2-1 strain, hits give high values
# In short: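 Using mec2-1 yeast: add compound, measure growth, express inhibition versus vehicle-treated cultures.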
# [3] = NCI Yeast Anticancer Drug Screen. Data for the sgs1 mgt1 strain (AID 161);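 note: 0% = growth of cultures given vehicle only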; settings: S. cerevisiae sgs1 mgt1 strain, hits give high values
# In short: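 Percent growth inhibition was derived by comparing compound-exposed mutant yeast with vehicle-exposed cultures. The strain carries alterations in DNA damage repair.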
# [4] = NCI Yeast Anticancer Drug Screen. Data for the cln2 rad14 strain (AID 165);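 note: 0% = growth equal to vehicle treated cultures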; settings: S. cerevisiae cln2 rad14 strain, hits give high values
# In short: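 Yeast strain cln2 rad14, bearing defects in cell cycle control and DNA repair, serves as the test system; values reflect growth inhibition compared with vehicle.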
# [5] = NCI Yeast Anticancer Drug Screen. Data for the bub3 strain (AID 167); settings: S. cerevisiae bub3 mutant strain, hits give high values
# In short: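 In this screen, a yeast mutant lacking normal mitotic checkpoint function is challenged with compound. Relative growth versus vehicle gives the inhibition value.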
# [6] = NCI Yeast Anticancer Drug Screen. Data for the mlh1 rad18 strain (AID 175); settings: S. cerevisiae mlh1 rad18 strain growth inhibition, hits give high values
# In short: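 Steps: expose repair-defective yeast to compound; measure growth; express inhibition against vehicle-treated controls.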
# [7] = at 5.0 µM (retest, dose inferred, filed as 0.5)
# [8] = at 50.0 µM (retest, dose inferred, filed as 5.0)
Structure (SMILES),"growth inhibition [1, 7]","growth inhibition [1, 8]",growth inhibition ([1]; at 50.0 µM),"growth inhibition [2, 7]","growth inhibition [2, 8]",growth inhibition ([2]; at 50.0 µM),"growth inhibition [3, 7]","growth inhibition [3, 8]",growth inhibition ([3]; at 50.0 µM),"growth inhibition [4, 7]","growth inhibition [4, 8]",growth inhibition ([4]; at 50.0 µM),"growth inhibition [5, 7]","growth inhibition [5, 8]",growth inhibition ([5]; at 50.0 µM),"growth inhibition [6, 7]","growth inhibition [6, 8]",growth inhibition ([6]; at 50.0 µM)
CN(C)c1ccc(/C=N/c2nc(-c3ccccc3)cs2)cc1,9%,90% (active),94.9% (active),7%,96% (active),98.4% (active),5%,92% (active),98% (active),2%,89% (active),97.2% (active),1%,93% (active),93.2% (active),23%,95% (active),97.8% (active)
Cc1nc(-c2ccc(N=Cc3ccc(N(CCOS(C)(=O)=O)CCOS(C)(=O)=O)cc3)cc2)cs1,1%,46%,46.5%,-24%,9%,7.75%,-2%,17%,21.1%,-2%,33%,-45.7%,-3%,-10%,-2.55%,12%,54%,71.8% (active)
O=C(NCCCN1CCN(CCCNC(=O)c2cc(-c3ccccc3)nc3ccccc23)CC1)c1cc(-c2ccccc2)nc2ccccc12,49%,95% (active),84.6% (active),30%,95% (active),88.7% (active),26%,75% (active),8.55%,29%,41%,86.3% (active),30%,64%,86.1% (active),38%,96% (active),81.9% (active)
CC(=O)CCC(Br)(CCC(Br)(CCC(C)=O)[N+](=O)[O-])[N+](=O)[O-] (stereo not given),0%,13%,95.2% (active),8%,14%,90.5% (active),-5%,33%,81.8% (active),15%,29%,91.5% (active),11%,28%,79% (active),12%,22%,98.3% (active)
CCOC(=O)c1cccc(C)c1C(=O)c1ccc(C)cc1C,3%,66%,38.9%,4%,79% (active),79.3% (active),0%,-36%,47.3%,6%,-1%,-9.5%,-4%,24%,82.8% (active),-2%,41%,59.6%
NC(=S)C1CCC(C2CCCCC2)CC1 (stereo not given),5%,97% (active),96.5% (active),14%,96% (active),94.8% (active),13%,97% (active),97.2% (active),-4%,94% (active),83.5% (active),13%,97% (active),96.3% (active),21%,97% (active),95.8% (active)
COc1ccc(-c2nc(C)[nH]c(=O)c2Cc2c(O)ccc3ccccc23)cc1,3%,50%,98.5% (active),-4%,4%,10.3%,1%,8%,97.8% (active),4%,7%,22%,0%,1%,4.45%,2%,2%,97% (active)
CCOC(=O)c1cnn(-c2ccccc2)c1N,62%,98% (active),88.8% (active),26%,99% (active),92.8% (active),18%,98% (active),89.4% (active),15%,97% (active),86.6% (active),63%,98% (active),90.2% (active),23%,98% (active),88.2% (active)
C=CCN1CCC(OC(=O)C(O)(C#CC)C2CCCC2)CC1 (stereo not given),40%,72% (active),68.9%,31%,62%,50.9%,40%,71% (active),71.9% (active),35%,76% (active),58.6%,21%,78% (active),61.8%,17%,66%,64%
O=C(O)/C=C/c1ccc2c(c1)CC1(Cc3ccccc3C1)C2,27%,82% (active),45.6%,40%,90% (active),66.2%,84% (active),87% (active),73% (active),64%,93% (active),83.3% (active),85% (active),92% (active),78.5% (active),67%,88% (active),80% (active)
